The values that follow come from PubChem BioAssay (EPA / NIEHS).

Results filed as inconclusive are left out. The source made the active and inactive calls. How the source made its calls: active means hit-call score of the fitted dose curve at least 0.9, where 1 is the maximum; inconclusive means response in the unintended direction; inactive means score below 0.9.

In the experiment the target is bovine Estrogen Receptor (ER), ESR1 (gene 407238) (UniProt P49884). Put plainly: NVS_NR_bER: NovaScreen (NVS) Nuclear Receptor Binding Assay for bovine Estrogen Receptor (ER) (AID 2283345).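 Further: actives lower the bound radioligand count which means they displace the ER ligand.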 How it is done: NVS_NR_bER is a biochemical, single-readout assay that uses extracted gene-proteins from Bovine uterine membranes in a tissue-based cell-free assay. Measurements were taken 18 hours after chemical dosing in a 96-well plate.NVS_NR_bER is one of one assay component(s) measured or calculated from the NVS_NR_bER assay. It is designed to make measurements of radioligand binding, a form of binding reporter, as detected with scintillation counting signals by Lysate-based radiodetection technology.Data from the assay component NVS_NR_bER was analyzed into 1 assay endpoint. This assay endpoint, NVS_NR_bER, was analyzed in the positive analysis fitting direction relative to DMSO as the negative control and baseline of activity. Using a type of binding reporter, loss-of-signal activity can be used to understand changes in the binding as they relate to the gene ESR1. Furthermore, this assay endpoint can be referred to as a primary readout, because the performed assay has only produced 1 assay endpoint. To generalize the intended target to other relatable targets, this assay endpoint is annotated to the nuclear receptor intended target family, where the subfamily is steroidal.
Sequence of bovine Estrogen Receptor (ER), ESR1 (gene 407238) (P49884 whole entry, looked up): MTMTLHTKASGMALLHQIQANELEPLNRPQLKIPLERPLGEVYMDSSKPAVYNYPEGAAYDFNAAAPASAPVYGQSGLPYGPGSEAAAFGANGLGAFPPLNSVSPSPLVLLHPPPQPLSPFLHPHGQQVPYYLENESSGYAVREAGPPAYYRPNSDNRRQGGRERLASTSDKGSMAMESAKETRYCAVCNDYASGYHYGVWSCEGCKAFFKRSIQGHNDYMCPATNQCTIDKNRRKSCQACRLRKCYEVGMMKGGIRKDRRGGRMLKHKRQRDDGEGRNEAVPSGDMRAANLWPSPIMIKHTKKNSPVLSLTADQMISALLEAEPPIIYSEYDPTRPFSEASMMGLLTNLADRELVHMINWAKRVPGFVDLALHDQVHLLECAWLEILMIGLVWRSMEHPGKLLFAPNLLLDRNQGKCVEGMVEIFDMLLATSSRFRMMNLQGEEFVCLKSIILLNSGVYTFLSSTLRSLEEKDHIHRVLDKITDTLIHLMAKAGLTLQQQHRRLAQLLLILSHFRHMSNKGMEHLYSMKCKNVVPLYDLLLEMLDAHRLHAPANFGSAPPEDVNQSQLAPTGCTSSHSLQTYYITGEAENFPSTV
Binding assays used specific radioligands (tritiated, iodinated) with non-radioactive competitive displacement ligands in agonist or antagonist protocols (as indicated) and various reference compounds and inhibitors to titrate specific binding to receptors and transporters. Most enzyme assays (CYPs, kinases, phosphatases, proteases, HDACs) used recombinant protein and specific substrates (fluorescence mostly, some colorimetric and radioactive) and inhibitors, followed by a biochemical separation of substrate and product. All assays for the biochemical HTS were initially run in duplicate at a single concentration (10 uM for CYP450 assays and 25 uM for all others). […] Each assay was run with positive and negative controls, and concurrent controls on every plate. The follow-up (secondary) screen tested active chemical-pairs in concentration series, as well as a few additional assays not tested in the primary screen, some selected negative inactives, and several cases re-run in the concentration series for confirmatory purposes.
With `CC(C)(C)C(=O)C(Oc1ccc(Cl)cc1)n1cncn1` (centres undefined), the compound was classed as inactive.

Consider `CS(=O)(=O)c1cc(C(F)(F)F)ccc1C(=O)c1cnoc1C1CC1`, for which the call was inactive.

With `N#Cc1c[nH]cc1-c1cccc2c1OC(F)(F)O2`, the call was inactive.

In the case of `CCCCC(C#N)(Cn1cncn1)c1ccc(Cl)cc1` (centres undefined), the compound was classed as inactive.

`N#Cc1c(Cl)cccc1Cl`: the compound was classed as inactive.

Turning to `O=c1n(Cl)c(=O)n(Cl)c(=O)n1Cl`, the compound was classed as inactive.

Take `COP(=S)(OC)Oc1ccc([N+](=O)[O-])c(C)c1`: the outcome was inactive.

Consider `CCCCC(O)(Cn1cncn1)c1ccc(Cl)cc1Cl` (centres undefined), for which the call was inactive.

For `OC(c1ccc(Cl)cc1)(c1ccc(Cl)cc1)C(Cl)(Cl)Cl`, the outcome was inactive.

Regarding `CC(C)Oc1cccc(NC(=O)c2ccccc2C(F)(F)F)c1`, the compound was classed as inactive.

Consider `CN=C=S`, for which the call was inactive.

As to `CC1(C)C(C=C(Cl)Cl)C1C(=O)OC(C#N)c1cccc(Oc2ccccc2)c1` (centres undefined), the compound was classed as inactive.

In the case of `CCOC(=O)C(C)OC(=O)c1cc(Oc2ccc(C(F)(F)F)cc2Cl)ccc1[N+](=O)[O-]` (centres undefined), the call was inactive.

Turning to `CC(C)=CC1C(C(=O)OCc2coc(Cc3ccccc3)c2)C1(C)C` (centres undefined), the outcome was inactive.
